Several values for one entry are separate records, joined by “and”; a condition that tells them apart may be missing. Identical values can stand only once. Hit rate of the full screen: of about 5,500 compounds, about 2,000 (36%) were called active. Another 18% or so got no clear call; they are omitted. No stated cut-off is given here; in the data, active means normalized growth mostly below about 0.91 (no sharp cut-off); inconclusive means no clear call, values can overlap the other calls; inactive means mostly above about 0.92. This is one part of the list.
Assay: chemical genetic growth profiling, strain panel (AID 1159580);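 further: tested at 20 µM; growth read once vehicle control cultures reached saturation at 30 °C; 1 = growth at the plate median or of vehicle wells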
Details: growth OD

Measured: normalized growth

CCCCC[C@H]1C(=O)O[C@H](C)[C@H](NC(=O)c2cccc(NC=O)c2O)C(=O)O[C@@H](C)[C@@H]1OC(=O)CC(C)C
0.875 (inactive) and 0.859 (active): S. cerevisiae deletion strains, locus YJL095W, strain BCK1, stronger effect = lower value
inactive: S. cerevisiae deletion strains, locus YBR021W, strain FUR4, stronger effect = lower value 0.965 | S. cerevisiae deletion strains, locus YBR229C, strain ROT2, stronger effect = lower value 0.949 | S. cerevisiae deletion strains, locus YCL029C, strain bik1, stronger effect = lower value 0.922 | S. cerevisiae deletion strains, locus YDL074C, strain BRE1, stronger effect = lower value 0.797 | S. cerevisiae deletion strains, locus YDL101C, strain DUN1, stronger effect = lower value 0.936 | S. cerevisiae deletion strains, locus YDL185W, strain tfp1, stronger effect = lower value 0.919 | S. cerevisiae deletion strains, locus YDR101C, strain arx1, stronger effect = lower value 0.93 | S. cerevisiae deletion strains, locus YDR162C, strain NBP2, stronger effect = lower value 0.905 | S. cerevisiae deletion strains, locus YDR502C, strain sam2, stronger effect = lower value 0.939 | S. cerevisiae deletion strains, locus YEL061C, strain CIN8, stronger effect = lower value 0.936 | S. cerevisiae deletion strains, locus YER110C, stronger effect = lower value 0.979 | S. cerevisiae deletion strains, locus YER155C, strain BEM2, stronger effect = lower value 0.978 | S. cerevisiae deletion strains, locus YGL248W, strain PDE1, stronger effect = lower value 0.912 | S. cerevisiae deletion strains, locus YHR030C, strain SLT2, stronger effect = lower value 0.947 and 0.873 | S. cerevisiae deletion strains, locus YHR079C, strain IRE1 (second series), stronger effect = lower value 0.943 | S. cerevisiae deletion strains, locus YHR079C, strain IRE1, stronger effect = lower value 0.863 | S. cerevisiae deletion strains, locus YHR094C, strain hxt1, stronger effect = lower value 0.933 | S. cerevisiae deletion strains, locus YIL066C, strain RNR3, stronger effect = lower value 0.88 | S. cerevisiae deletion strains, locus YIL073C, strain SPO22, stronger effect = lower value 0.844 | S. cerevisiae deletion strains, locus YIR030C, strain dcg1, stronger effect = lower value 0.946 | S. cerevisiae deletion strains, locus YJL134W, strain LCB3, stronger effect = lower value 0.932 | S. cerevisiae deletion strains, locus YJL168C, strain set2, stronger effect = lower value 0.933 | S. cerevisiae deletion strains, locus YJL187C, strain SWE1 (second series), stronger effect = lower value 0.889 | S. cerevisiae deletion strains, locus YJR066W, strain TOR1, stronger effect = lower value 0.861 | S. cerevisiae deletion strains, locus YKL068W, stronger effect = lower value 1.02 | S. cerevisiae deletion strains, locus YKL085W, strain MDH1 (second series), stronger effect = lower value 0.961 | S. cerevisiae deletion strains, locus YKL085W, strain MDH1, stronger effect = lower value 0.961 | S. cerevisiae deletion strains, locus YKL190W, strain CNB1, stronger effect = lower value 0.933 | S. cerevisiae deletion strains, locus YKR001C, strain vps1, stronger effect = lower value 0.922 | S. cerevisiae deletion strains, locus YLR039C, strain RIC1, stronger effect = lower value 0.933 | S. cerevisiae deletion strains, locus YLR058C, strain SHM2, stronger effect = lower value 0.932 | S. cerevisiae deletion strains, locus YLR102C, strain apc9, stronger effect = lower value 0.944 | S. cerevisiae deletion strains, locus YLR262C, strain YPT6, stronger effect = lower value 0.84 | S. cerevisiae deletion strains, locus YLR268W, strain sec22, stronger effect = lower value 0.923 | S. cerevisiae deletion strains, locus YLR330W, strain CHS5, stronger effect = lower value 0.962 | S. cerevisiae deletion strains, locus YLR342W, strain FKS1 (second series), stronger effect = lower value 0.887 | S. cerevisiae deletion strains, locus YLR371W, strain rom2, stronger effect = lower value 0.921 | S. cerevisiae deletion strains, locus YLR418C, strain cdc73, stronger effect = lower value 0.893 | S. cerevisiae deletion strains, locus YML016C, strain PPZ1, stronger effect = lower value 0.946 | S. cerevisiae deletion strains, locus YML124C, strain tub3, stronger effect = lower value 0.943 | S. cerevisiae deletion strains, locus YMR263W, strain SAP30, stronger effect = lower value 0.921 | S. cerevisiae deletion strains, locus YMR307W, strain GAS1, stronger effect = lower value 0.616 | S. cerevisiae deletion strains, locus YNL067W, strain RPL9B, stronger effect = lower value 0.921 | S. cerevisiae deletion strains, locus YNL233W, strain BNI4, stronger effect = lower value 0.914 | S. cerevisiae deletion strains, locus YNL307C, strain MCK1, stronger effect = lower value 0.967 | S. cerevisiae deletion strains, locus YNL322C, strain KRE1, stronger effect = lower value 0.937 | S. cerevisiae deletion strains, locus YOL006C, strain TOP1, stronger effect = lower value 0.736 | S. cerevisiae deletion strains, locus YOL012C, strain htz1 0.619 | S. cerevisiae deletion strains, locus YOL147C, strain pex11, stronger effect = lower value 0.942 | S. cerevisiae deletion strains, locus YOR061W, strain CKA2, stronger effect = lower value 0.895 | S. cerevisiae deletion strains, locus YOR069W, strain VPS5, stronger effect = lower value 0.932 | S. cerevisiae deletion strains, locus YOR136W, strain idh2, stronger effect = lower value 0.983 | S. cerevisiae deletion strains, locus YOR231W, strain MKK1, stronger effect = lower value 0.864 | S. cerevisiae deletion strains, locus YOR316C, strain cot1, stronger effect = lower value 0.945 | S. cerevisiae deletion strains, locus YPL256C, strain CLN2, stronger effect = lower value 0.912 | S. cerevisiae deletion strains, locus YPR119W, strain clb2, stronger effect = lower value 0.939 | S. cerevisiae deletion strains, locus YPR167C, strain met16, stronger effect = lower value 0.939 | S. cerevisiae deletion strains, strain wtn01, stronger effect = lower value 0.901
active: S. cerevisiae deletion strains, locus YDL035C, strain GPR1, stronger effect = lower value 0.839 | S. cerevisiae deletion strains, locus YDL134C, strain PPH21, stronger effect = lower value 0.86 | S. cerevisiae deletion strains, locus YDL192W, strain arf1, stronger effect = lower value 0.91 | S. cerevisiae deletion strains, locus YDR318W, strain mcm21, stronger effect = lower value 0.908 | S. cerevisiae deletion strains, locus YDR388W, stronger effect = lower value 0.913 | S. cerevisiae deletion strains, locus YER167W, strain BCK2, stronger effect = lower value 0.904 | S. cerevisiae deletion strains, locus YGL078C, strain dbp3, stronger effect = lower value 0.895 | S. cerevisiae deletion strains, locus YGL086W, strain mad1, stronger effect = lower value 0.923 | S. cerevisiae deletion strains, locus YGR135W, strain pre9, stronger effect = lower value 0.891 | S. cerevisiae deletion strains, locus YGR252W, strain gcn5, stronger effect = lower value 0.684 | S. cerevisiae deletion strains, locus YHR129C, strain ARP1, stronger effect = lower value 0.904 | S. cerevisiae deletion strains, locus YHR200W, strain rpn10, stronger effect = lower value 0.904 | S. cerevisiae deletion strains, locus YIL125W, strain kgd1, stronger effect = lower value 0.896 | S. cerevisiae deletion strains, locus YJR043C, strain POL32, stronger effect = lower value 0.838 | S. cerevisiae deletion strains, locus YLR113W, strain HOG1, stronger effect = lower value 0.777 | S. cerevisiae deletion strains, locus YML032C, strain rad52, stronger effect = lower value 0.83 | S. cerevisiae deletion strains, locus YMR078C, strain ctf18, stronger effect = lower value 0.9 | S. cerevisiae deletion strains, locus YMR223W, strain ubp8, stronger effect = lower value 0.88 | S. cerevisiae deletion strains, locus YNL183C, strain NPR1, stronger effect = lower value 0.827 | S. cerevisiae deletion strains, locus YNL250W, strain rad50, stronger effect = lower value 0.853 | S. cerevisiae deletion strains, locus YNL271C, strain bni1, stronger effect = lower value 0.9 | S. cerevisiae deletion strains, locus YNL298W, strain CLA4, stronger effect = lower value 0.891 | S. cerevisiae deletion strains, locus YNR052C, strain pop2, stronger effect = lower value 0.874 | S. cerevisiae deletion strains, locus YOR144C, strain elg1, stronger effect = lower value 0.933 | S. cerevisiae deletion strains, locus YOR184W, strain ser1, stronger effect = lower value 0.674 | S. cerevisiae deletion strains, locus YPR141C, strain kar3, stronger effect = lower value 0.9 | S. cerevisiae deletion strains, locus YPR163C, strain tif3, stronger effect = lower value 0.893 | S. cerevisiae strains, strain wild type, stronger effect = lower value 0.895

Source: PubChem BioAssay AID1159580 (chemical genetic matrix, 2015)
